# NOTCH ag – NOTCH pathway agonism; NOTCH signaling luciferase reporter cells, luminescence; activation, % at 2.5 µM; 15,000 tested, 0.4% active; AID 434982; in the data active means activation above about 2.2%
# luminol inh ctr – quenches luminol chemiluminescence in Nox1 counter-screen; 16,000 tested, 0.4% active; HRP/luminol/H2O2 chemiluminescence counterscreen; AID 1823; inhibition, % at 6.7 µM; further: reference of the scale not given here
# S1P1 agonist – activates the human S1P1 receptor. P21453. S1P1 agonist cell-based reporter assay. activation, % at 4.5 µM. 16,000 tested, 1.5% active. AID 1044; in the data active means activation above about 80%
# Nox1 inh – human Nox1 inhibition; inhibition, % at 6.7 µM; 16,000 tested, 0.81% active; HT29 cells, luminol chemiluminescence ROS
# Target sequence (Q9Y5S8 whole entry, looked up): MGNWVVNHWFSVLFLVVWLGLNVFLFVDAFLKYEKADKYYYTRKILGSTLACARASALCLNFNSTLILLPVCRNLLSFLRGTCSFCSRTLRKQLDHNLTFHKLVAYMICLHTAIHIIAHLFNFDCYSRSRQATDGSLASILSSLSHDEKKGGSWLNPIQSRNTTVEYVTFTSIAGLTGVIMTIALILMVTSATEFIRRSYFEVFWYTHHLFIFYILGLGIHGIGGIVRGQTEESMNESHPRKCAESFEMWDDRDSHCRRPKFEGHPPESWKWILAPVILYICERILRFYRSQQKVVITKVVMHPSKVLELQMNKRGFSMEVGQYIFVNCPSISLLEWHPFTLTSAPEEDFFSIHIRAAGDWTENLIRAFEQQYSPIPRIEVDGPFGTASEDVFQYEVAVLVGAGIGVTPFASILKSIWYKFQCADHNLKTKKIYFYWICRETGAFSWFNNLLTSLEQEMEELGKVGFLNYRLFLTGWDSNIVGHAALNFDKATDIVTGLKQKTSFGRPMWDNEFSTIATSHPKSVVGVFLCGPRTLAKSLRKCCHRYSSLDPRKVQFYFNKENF
# rat GALR2 ag – GALR2 (rat) receptor agonism; cell-based GALR2 agonist screen; 16,000 tested, 0.5% active; AID 833; activation, % at 10 µM; in the data active means activation above about 15%
# PME-1 Maybr inh – Maybridge compound blocking human PME-1 | 16,000 tested, 0.5% active | AID 2291 | recombinant PME-1, FP-Rh probe fluorescence polarization | Q9Y570 | inhibition, % at 9 µM; in the data active means inhibition above about 30%
# The depositor's hits bear a star; / = no result given. Sampled rows, rich in hits. Any-hit rate of the full collection: about 3.8%. Unless noted, no stated cut-off is given here; in the data, active means inhibition above about 75%; inactive means the rest.
SMILES,NOTCH ag,luminol inh ctr,S1P1 agonist,Nox1 inh,rat GALR2 ag,PME-1 Maybr inh
Cc1c(C(=O)CC#N)sc2ccc(Cl)cc12,0.7,0.0,-8.1,11.4,-7.2,0.0
CS(=O)(=O)Cc1noc(-c2cc(C(F)(F)F)cc(C(F)(F)F)c2)n1,-0.4,-5.1,-13.2,21.9,-6.2,2.5
COCCOc1ccc(N=Cc2ccccc2O)cc1C(=O)O,3.1*,-20.3,-0.5,10.5,-7.2,1.1
O=C1CSC(c2cccs2)C1 (centres undefined),-0.3,-8.1,25.9,-11.6,-8.0,3.8
N#CCC(=O)NNC(=S)Nc1ccccc1,-0.4,17.9,-9.8,89.5*,-8.0,1.7
CC(NC(=S)N/N=C/c1cc(Cl)cc(Cl)c1O)c1ccccc1 (centres undefined),-0.9,-1.0,-16.9,-37.8,26.8*,16.5
CC(=O)Nc1cc(C)ccc1OC(C)(C)C(=O)OC(C)(C)C,-0.8,0.6,2.5,-62.0,-9.3,-2.7
Cc1c(C(=O)Cn2ccnc2)sc2ccc(Cl)cc12,-0.1,7.5,104.3*,-30.5,-10.7,-5.0
O=C(NNc1nc(-c2cccc([N+](=O)[O-])c2)cs1)c1ccccc1Cl,-0.1,0.9,22.8,75.2*,-4.8,3.8
N#Cc1c(Cl)c(Cl)c(Cl)c(Cl)c1C#N,-1.2,2.3,110.2*,-11.3,-15.7,-3.3
COC(=O)c1sccc1OCc1nnc(-c2ccc(OC)cc2)o1,-0.2,-7.8,-7.5,20.0,-3.2,5.0
FC(F)(F)c1cc(-c2ccccn2)n[nH]1,-1.2,0.9,-18.9,-43.0,-7.3,-3.8
COc1ccc(Br)c(C(=O)/C(C#N)=N/Nc2ccc(F)cc2)c1,-0.8,-0.4,57.6,39.9,-9.5,36.8*
O=C1C=C(I)C(=O)C=C1I,-0.2,2.2,-22.1,85.7*,-2.1,0.2
Cc1cc(C(=O)NNC(=O)Nc2ccc(Cl)cc2)no1,-0.3,68.5,-7.0,-40.1,-3.9,2.1
Clc1ccc(NCc2cccnc2)c(Cl)c1,-0.2,1.2,0.9,-21.9,-3.0,3.1
COC(=O)c1cc(OC(=O)c2nn(-c3ccccc3)nc2C)n(-c2ccccc2)n1,0.1,56.6,-0.4,16.0,-5.6,1.0
CC(=O)Nc1cc(C(F)(F)F)cc(C(F)(F)F)c1,-0.2,-3.0,-14.0,6.8,-7.8,4.0
Cc1nc2cccc(F)c2c(=O)[nH]1,0.1,1.2,0.0,-9.5,-7.0,-5.2
CCOC(=O)/C(C#N)=C/Nc1ccsc1C(=O)OC,-0.5,-4.0,-4.0,29.3,-1.4,4.4
Cn1c(CC2Sc3ccccc3NC2=O)nnc1SCC(=O)Nc1cccc(C(F)(F)F)c1 (centres undefined),0.2,93.1*,18.3,16.7,14.0,5.9
CCC1CSc2nc3ccsc3c(=O)n21 (centres undefined),-0.5,4.0,-2.5,-55.8,-9.2,-0.3
O=c1c(Cl)c2oc3ccccc3nc-2c2ccccc12,-0.5,7.0,-11.7,90.1*,-12.0,8.7
O=C(NCCNc1nccc(C(F)(F)F)n1)C1CC1,0.6,-7.5,6.2,4.6,-4.1,95.5*
CNc1nnc(SCc2csc3ccccc23)s1,/,3.5,118.1*,-24.3,-5.7,-2.8
SMILES,NOTCH ag,luminol inh ctr,S1P1 agonist,Nox1 inh,rat GALR2 ag,PME-1 Maybr inh
N/C(=N\OC(=O)c1cccc(C(F)(F)F)c1)c1ccc(OCC(F)(F)F)nc1,-0.6,0.8,84.5*,-51.9,-5.7,-3.4
COc1ccc(Nc2nc(NC(=O)Nc3ccc(Cl)cc3)n[nH]2)cc1,-0.3,21.1,-12.6,96.4*,-3.2,-0.2
Cc1nn(C)c(NN2C(=O)c3cccc4cc([N+](=O)[O-])cc(c34)C2=O)c1[N+](=O)[O-],-0.1,2.0,-3.4,16.0,-6.0,15.5
O=C(NNc1nc(-c2cccs2)ns1)c1cccc(C(F)(F)F)c1,0.7,56.9,16.7,104.4*,-7.9,7.1
O=C(CSC1=NCCCCC1)c1cccc([N+](=O)[O-])c1,-0.5,-0.2,-17.7,-11.5,-1.3,-6.8
c1coc(-c2nc3ccccc3nc2-c2ccco2)c1,-0.2,8.0,-4.2,27.8,-3.9,-2.6
COc1ccccc1N1CCN(C(=O)C(C)N2CCCc3cc(C)ccc32)CC1 (centres undefined),-0.7,-11.4,-18.1,10.9,6.8,71.3*
CSc1nc2cc(C)nn2c(-c2ccco2)c1C#N,-0.3,-7.4,-4.4,5.6,-5.5,3.8
O=C(Oc1ccccc1N1CCOCC1)c1cccs1,-0.3,-1.0,7.2,98.3*,-5.2,1.0
FC(F)(F)c1cnc(NCCCNC(=S)Nc2cccnc2)c(Cl)c1,2.8*,-2.8,24.4,24.6,-7.2,5.5
CC1CC(=O)Nc2ccccc2N1S(=O)(=O)c1ccc(F)cc1F (centres undefined),0.0,-2.1,-1.1,24.7,-4.0,1.5
COC(=O)C1=C(N)CC(c2ccccc2)S1 (centres undefined),-0.2,0.9,2.5,-46.4,-2.9,-4.3
COc1ccc(NC(=O)c2cc(C(F)(F)F)cc(C(F)(F)F)c2)cn1,-0.6,-2.7,-5.1,-16.0,-4.7,-1.1
Cn1c2c(c(=O)n3ncnc13)CCCC2,-0.5,2.5,91.5*,-50.9,0.9,-2.5
COC(=O)CC(CC(=O)OC)(c1cc(C)c(O)c(C)c1)c1cc(C)c(O)c(C)c1,-0.6,77.5*,4.4,21.1,-0.3,7.4
O=[N+]([O-])c1cc(C(F)(F)F)ccc1Oc1ccc(-c2nnco2)cc1,-0.6,-1.0,29.7,76.8*,-5.6,16.6
O=C(CSc1nc(-c2ccc(Cl)cc2)[nH]c(=O)n1)Nc1ccc(Cl)cc1,-0.3,4.4,-10.3,13.0,-5.3,-14.8
O=S(=O)(Cc1ccc(Cl)cc1)NCc1cccnc1,-0.3,0.4,-14.8,-30.5,27.2*,3.2
O=C(N/N=C/c1cc(Cl)cc(Cl)c1O)C(=O)Nc1ccc(Cl)c(Cl)c1,4.1*,-1.3,13.7,-65.8,-5.9,-82.0
O=S(=O)(Cc1ccc(F)cc1)Cc1noc(-c2ccc(F)cc2Cl)n1,2.3*,-1.8,-5.6,-21.1,-6.5,1.2
Cc1cc(C(=O)NNC(=O)CSCc2cccc3ccccc23)no1,2.8*,-5.7,-10.0,-7.9,-8.2,4.1
O=C(NNC(=O)c1cccc(C(F)(F)F)c1)c1ccncc1,-0.5,3.3,2.1,-34.6,-5.4,4.5
N#C/C(=C\c1ccc(O)cc1)c1ccc([N+](=O)[O-])cc1,0.7,100.6*,29.8,0.0,-8.2,3.8
COc1ccc(OCCC#N)cc1,0.1,-5.0,-8.1,6.7,-3.1,0.4
CCc1cc2c(=O)c(-c3nc4ccccc4s3)coc2cc1OC(C)=O,-0.4,3.9,36.7,-46.2,-2.2,-9.6
CCn1nc(C)cc1C(=O)NNC(=S)Nc1ccccc1,-0.2,-26.6,-30.4,-58.3,-3.1,-1.5
O=c1[nH][nH]c2cccc(F)c12,-1.0,10.5,4.9,79.3*,-7.0,-1.5
C=CCn1c(SCC(=O)NNC(=S)NC)nnc1-c1ccccc1,0.1,88.7*,6.9,-10.8,-4.2,6.8
O=C(Nc1ccc(Cl)cc1)Oc1ccccc1N1CCSCC1,-0.4,3.8,3.4,92.1*,-2.8,-2.3

# Bioassay records as filed in PubChem.
